# PubChem BioAssay AID1942 (Johns Hopkins Ion Channel Center, 2009)
# The campaign covered roughly 2,400 compounds. About 580 (24%) were called active.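 How the source made its calls: active means activity change at or above the mean plus 3 SD of buffer wells without dofetilide, per plate; inactive means the rest.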 Not all results are given here.
# Target: Potassium voltage-gated channel subfamily KQT member 2 (Rattus norvegicus) (UniProt O88943)
# Assay: rat KCNQ2 channel activation by compounds alone, confirmation, counter-screen for hERG block protector project, cell-based, CHO, FluxOR thallium flux (AID 1942);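 further: normalized value minus buffer-control mean plus three SD of buffer wells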
# Conditions: CHO-KCNQ2 cells, FluxOR thallium flux fluorescence; at 10 µM; active compounds read high
# Sequence of Potassium voltage-gated channel subfamily KQT member 2 (Rattus norvegicus) (O88943 whole entry, looked up): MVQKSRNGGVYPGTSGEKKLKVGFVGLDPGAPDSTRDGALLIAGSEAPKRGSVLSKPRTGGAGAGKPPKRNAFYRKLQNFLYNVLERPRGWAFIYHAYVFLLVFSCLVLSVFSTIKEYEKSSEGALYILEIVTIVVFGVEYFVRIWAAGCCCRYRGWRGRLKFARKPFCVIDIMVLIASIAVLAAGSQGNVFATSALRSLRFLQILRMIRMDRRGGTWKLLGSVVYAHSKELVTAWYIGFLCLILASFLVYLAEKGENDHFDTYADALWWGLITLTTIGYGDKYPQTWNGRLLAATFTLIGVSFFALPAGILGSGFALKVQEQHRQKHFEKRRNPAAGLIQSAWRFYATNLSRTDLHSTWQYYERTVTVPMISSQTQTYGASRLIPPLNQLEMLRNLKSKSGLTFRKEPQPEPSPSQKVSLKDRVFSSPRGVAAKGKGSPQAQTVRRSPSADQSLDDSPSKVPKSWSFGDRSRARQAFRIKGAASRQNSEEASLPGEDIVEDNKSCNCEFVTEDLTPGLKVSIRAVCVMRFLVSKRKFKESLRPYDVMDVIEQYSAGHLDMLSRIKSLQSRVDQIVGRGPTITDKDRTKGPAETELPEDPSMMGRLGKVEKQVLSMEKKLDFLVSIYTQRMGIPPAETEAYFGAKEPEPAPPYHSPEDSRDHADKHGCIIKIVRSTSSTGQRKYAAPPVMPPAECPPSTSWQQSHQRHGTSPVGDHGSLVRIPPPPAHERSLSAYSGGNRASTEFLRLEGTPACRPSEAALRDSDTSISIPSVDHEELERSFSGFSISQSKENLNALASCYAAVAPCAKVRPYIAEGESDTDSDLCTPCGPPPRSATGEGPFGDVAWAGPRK
row,SMILES,"activity change, less the hit threshold"
1,CC(C)Nc1nc(SCC(N)=O)nc(N2CCOCC2)n1,-13.5% (inactive)
2,COC(=O)c1ccc(C2C(C#N)=C(N)Oc3cc(O)ccc32)cc1 (configuration not stated),-8.7% (inactive)
3,COc1ccc(Br)cc1CNc1ccccc1,-21.6% (inactive)
4,C/C(Nc1cccc(F)c1)=C(/C#N)C(N)=O,-14.7% (inactive)
5,C/C(=N\Nc1nc2ccccc2s1)c1cccs1,-9.9% (inactive)
6,O=C(NC(=S)Nc1ccccc1)c1cc(-c2ccccc2)nc2ccccc12,-5.5% (inactive)
7,CC1=CCC[C@@H]2[C@@](C)(CC/C(C)=C/C(=O)O)[C@H](C)CC[C@@]12C,-3.2% (inactive)
8,Cc1ccc(C)c(OCc2cc(C(=O)N3CCNC(=O)C3)no2)c1,-16% (inactive)
9,COc1ccc(C(=O)CC(=O)C(=O)Nc2ccccc2C(F)(F)F)cc1,7.4% (active)
10,CC(C)(C)c1cc(-c2n[nH]c(=S)n2-c2ccccc2F)n[nH]1,11.5% (active)
11,CCC(Cc1ccccc1)n1c(=S)[nH]c2ccccc2c1=O (configuration not stated),-14% (inactive)
12,Cc1ccc(/C=C/C(=O)c2ccccc(=O)c2O)cc1C,28.9% (active)
13,CC(=O)C1C(=O)c2c(cccc2[N+](=O)[O-])C1=Nc1ccccc1C (configuration not stated),-21.7% (inactive)
14,CCCc1nc(SCC(=O)Nc2cc(C)on2)c2ccccc2n1,-19.7% (inactive)
15,CC1Cc2ccccc2N1C(=S)NC(=O)c1cccc(Br)c1 (configuration not stated),121% (active)
16,Cc1ccccc1NC(=S)NC(=O)c1cc(-c2ccccc2)nc2ccccc12,2% (active)
17,C=CCN(CC=C)C(=S)NC(=O)Cc1cccc2ccccc12,3.6% (active)
18,CC1Oc2ccccc2N(CC(=O)N2CCCCCC2)C1=O (configuration not stated),-17.7% (inactive)
19,CCCC(=O)n1nc(-c2ccccc2)nc1N,-17.9% (inactive)
20,Oc1c(N=NC(=S)Nc2ccccc2F)c2ccccc2n1Cc1ccccc1,-9.8% (inactive)
21,COc1ccccc1N=Nc1ccc(O)c2ncccc12,15.6% (active)
22,CCc1ccc(NC(=O)C(=O)NNC(=O)c2ccc(OC)cc2)cc1,100% (active)

row,SMILES,"activity change, less the hit threshold"
1,O=c1c(-c2cccc3ccccc23)[n+]([O-])c2ccccc2n1O,5.6% (active)
2,Cc1cc(C(=O)N/N=C/c2ccc(O)c([N+](=O)[O-])c2)n[nH]1,-19.6% (inactive)
3,Oc1c(N=NC(=S)Nc2ccccc2F)c2ccccc2n1Cc1ccccc1F,-12.8% (inactive)
4,CCCSc1cc(NCCOC(C)=O)c([N+](=O)[O-])c2nonc12,-13.1% (inactive)
5,C/C(N)=C(/C#N)C(=O)COC(=O)C1CCC(C(C)(C)C)CC1 (configuration not stated),-10% (inactive)
6,O=C(NNC(=O)c1ccc(Cl)cc1Cl)c1cnccn1,-19.5% (inactive)
7,O=C1C=C(c2ccccc2)OC(=O)C1C(=O)c1ccccc1 (configuration not stated),-12.8% (inactive)
8,Cc1[nH]n(-c2cccc3ccccc23)c(=O)c1/C=N/c1sc2c(c1C#N)CCC2,-0.6% (inactive)
9,N#C/C(=N/Nc1ccc([N+](=O)[O-])cc1)C(=N)N1CCCCC1,-6.1% (inactive)
10,Cc1cc(F)ccc1NC(=O)C1CCN(C(=O)Nc2ccccc2)CC1,-20.3% (inactive)
11,Cc1cc(F)c(F)c(C(=O)N2CCOCC2)c1,-20.6% (inactive)
12,CSc1ccc(S(=O)(=O)N2CCC(C(=O)Nc3ccccc3C(F)(F)F)CC2)cc1,-14.7% (inactive)
13,CCC(C)(C(=O)NC1CCCC1)N(C(=O)c1ccccn1)c1ccccc1 (configuration not stated),-13% (inactive)
14,COc1ccc(C(=O)CC(=O)C(=O)Nc2ccc(C)cc2Cl)cc1,10.2% (active)
15,COC(=O)c1c(NS(=O)(=O)c2ccc3ccccc3c2)sc2c1CCCC2,-15.5% (inactive)
16,CCOC(=O)C1=C(Cc2ccc(C)cc2)C(=O)c2ccccc2C1=O,-0.5% (inactive)
17,CN1CCN(S(=O)(=O)c2cccc(S(=O)(=O)c3ccc(Cl)cc3)c2)CC1,-17.8% (inactive)
18,Cc1nn(C)c(C(=O)NC(=S)Nc2ccccc2Br)c1Cl,11.8% (active)
19,Cc1ccc(F)cc1CNC(=O)C1CCC(=O)N(C2CC2)C1 (configuration not stated),-13.7% (inactive)
20,O=c1c2[nH]c3ccccc3c2nc2n1CCCS2,9.5% (active)
21,CC(C)Oc1c(Cl)cc(CNC(C)(C)CO)cc1Cl,-18.3% (inactive)
22,COc1ccc(NC(=S)NC(NC(=O)c2cccc3ccccc23)C(Cl)(Cl)Cl)c([N+](=O)[O-])c1 (configuration not stated),-21.8% (inactive)

row,SMILES,"activity change, less the hit threshold"
1,Cc1ccc(S(=O)(=O)c2nnn3c2nc(N2CCOCC2)c2ccccc23)c(C)c1,-20.7% (inactive)
2,CC(=O)Nc1ccccc1C(=O)C(=O)Nc1ccccc1,-23.5% (inactive)
3,CCCCCCc1cc2cc(-c3nnc(-c4ccccc4O)o3)c(=O)oc2cc1O,-7% (inactive)
4,Cc1ccc(NC(=O)CN2C(=O)N/C(=C/c3ccccc3OCc3cccc(C(=O)O)c3)C2=O)cc1,-18.7% (inactive)
5,O=C(NC(=S)N1CCN(c2ccccc2)CC1)c1ccccc1,11.4% (active)
6,COc1ccc(C(=O)CNc2ccccc2C#N)cc1,-15% (inactive)
7,Cc1cc(=O)[nH]c(SCC(=O)Nc2ccccc2C#N)c1C#N,-14.5% (inactive)
8,Cc1nc(NCCc2ccc(S(N)(=O)=O)cc2)c2c(C)c(C)sc2n1,0.6% (active)
9,CCc1cccc2c1NC(=O)C2(O)CC(=O)c1cccs1 (configuration not stated),-20.9% (inactive)
10,O=C(N/N=C/c1ccccc1[N+](=O)[O-])c1ccc(CN2CCOCC2)cc1,-14.3% (inactive)
11,CC(NC(=S)NC1CCCCC1)c1ccccc1 (configuration not stated),6.9% (active)
12,CC(C)(C)OC(=O)C(Cl)(C(=O)OC(C)(C)C)c1ccc2nnnn2n1,-14.5% (inactive)
13,O=C(N/N=C/c1ccc(Sc2ccccn2)o1)c1cc2ccccc2cc1O,-4.5% (inactive)
14,COC(=O)c1ccc(/C=C/c2ccc3cccc(OC)c3n2)cc1,-22.1% (inactive)
15,Cn1nnnc1SCC(=O)NC1CCCc2ccccc21 (configuration not stated),-30.8% (inactive)
16,Nc1nc(O)c(N=Nc2ccc(S(N)(=O)=O)cc2)c(=O)[nH]1,-16.5% (inactive)
17,C=CCn1c(=S)[nH]c2sc3c(c2c1=O)CCC3,34.8% (active)
18,CC(C)c1ccc(/C=N/n2c(COc3ccccc3)n[nH]c2=S)cc1,-16.5% (inactive)
19,CCCN(Cc1ccccc1)C(=S)NC(=O)c1ccccc1[N+](=O)[O-],92.5% (active)
20,CCOC(=O)c1ccc(NC(=O)Cn2nnc(-c3ccccc3)n2)cc1,-26.4% (inactive)
21,CC(C)(C)NC(=O)C(=O)NNC(=O)COc1ccc(Br)cc1,41.1% (active)
22,Cc1ccc(-c2nnn(CC(=O)N(CC3CCCO3)C(C(=O)NC3CCCC3)c3ccc(O)cc3)n2)o1 (configuration not stated),-15.8% (inactive)

row,SMILES,"activity change, less the hit threshold"
1,COc1cccc(/C=N/NC(=O)CSc2ccccc2C)c1O,-2.9% (inactive)
2,C=CCSC1=C(C#N)C(c2ccccc2)CC(=O)N1 (configuration not stated),-23.3% (inactive)
3,COc1ccc(NC(=O)C2CC3CCC2C3)c(OC)c1 (configuration not stated),15.8% (active)
4,CN(C)CCNc1ncnc2c1sc1nc(N3CCCC3)c3c(c12)CC(C)(C)OC3,-13.1% (inactive)
5,COc1cccc(C(=O)Nc2cccc(-c3ccc(N4CCOCC4)nn3)c2)c1,-17.8% (inactive)
6,C=CCNC(=S)Nc1sc2c(c1C(=O)OCC)CC(C)(CC)OC2 (configuration not stated),15.9% (active)
7,CSC(=S)N/N=C(\C)c1ccccc1,42.3% (active)
8,COc1ccc(-c2cc(C(=O)N3CCCC3)no2)cc1OC,2.6% (active)
9,O=C(NCCc1nnc2ccc(NCc3ccc(Cl)cc3)nn12)c1ccccc1,-7.7% (inactive)
10,NNC(=O)CNc1ccccc1Cl,-15.1% (inactive)
11,O=C(O)CSCc1c(F)cccc1Cl,-31.3% (inactive)
12,Cc1cccc(NC(=S)NC(=O)c2cc(-c3ccccc3)nc3ccccc23)c1,-14.7% (inactive)
13,NC(=O)CSc1nc2ccccc2c(=O)n1CCc1ccccc1,-15.2% (inactive)
14,Cn1cnnc1SCC(=O)NCc1ccccc1,-24.1% (inactive)
15,CCCN(C(=O)c1ccco1)c1nnc(-c2ccncc2)s1,-7.4% (inactive)
16,CCOc1ccc(CC(C(N)=O)C(N)=O)cc1,-21.3% (inactive)
17,Cc1cc(C)c2nc(NC(=O)CN3C(=O)NC4(CCCC4)C3=O)sc2c1,-9% (inactive)
18,Cn1c(=O)c(-c2cc(=O)[nH][nH]2)c(O)c2ccccc21,-13.7% (inactive)
19,COC(=O)Cn1c(=NC(=O)c2sc3ccccc3c2Cl)sc2cc(S(N)(=O)=O)ccc21,-18.9% (inactive)
20,O=C(NC(=S)N1CCc2ccccc21)c1ccc(Br)o1,19.1% (active)
21,CNC(=O)COC(=O)c1cccc(S(=O)(=O)N2CCN(c3ccc(F)cc3)CC2)c1,-11.1% (inactive)
22,CCCOc1ccc(-c2c(=O)n(O)c3ccccc3[n+]2[O-])cc1,71.1% (active)

row,SMILES,"activity change, less the hit threshold"
1,CC1(C)CC(NC(=O)c2ccc(Cl)cc2Cl)CC(C)(C)N1,-23.3% (inactive)
2,C/C(=N/NC(=O)c1sc(NS(=O)(=O)c2ccccc2)nc1C)c1sc(N)nc1C,-11.4% (inactive)
3,CCn1c(O)c(N=NC2=NC(=O)CS2)c2ccccc21,-5.8% (inactive)
4,Cc1cc(SC#N)cc(C)c1NC(=O)CCl,19.1% (active)
5,Cc1cccc(N(C(=O)c2csnn2)C(C(=O)NCc2ccccc2)c2ccncc2)c1 (configuration not stated),-10.4% (inactive)
6,CCC1(CC)Cc2ccccc2-c2[nH]c(=S)[nH]c(=O)c21,-28.1% (inactive)
7,NC(=O)c1cccc(N=Cc2cc(Cl)cc(Cl)c2O)c1,28.8% (active)
8,O=C(CN(C(=O)CNS(=O)(=O)c1ccc(F)cc1)c1cccc(F)c1)NCC1CCCO1 (configuration not stated),-19% (inactive)
9,Cc1ccc(NC(=O)CSc2nnc(-c3cccnc3)n2-c2ccc(C)cc2)cc1,-17.2% (inactive)
10,CN1C(=O)/C(=N/OC(=O)c2ccccc2)c2ccccc21,-19.8% (inactive)
11,Nc1ccc(NC(=O)Nc2ccc(N)cc2)cc1,-14.5% (inactive)
12,CC1CC(OCC(O)C[N+]2(C)CCOCC2)CC(C)(C)C1 (configuration not stated),-21.6% (inactive)
13,O=c1cc(O)c2ccccc2n1Cc1ccccc1Cl,-12.7% (inactive)
14,COc1nccnc1NS(=O)(=O)c1ccc(NC(=S)NC(=O)c2ccccc2F)cc1,-13.5% (inactive)
15,Cc1ccc(Cl)cc1NC(=S)N/N=C/c1cccc2ccccc12,-24.4% (inactive)
16,COc1ccc(C2N=C(c3ccccc3)C(C)(C)N2O)cc1 (configuration not stated),-18.6% (inactive)
17,O=C(CCSCCc1ccccn1)Nc1cccc([N+](=O)[O-])c1,-11.2% (inactive)
18,COc1ccc(-c2ccc(/C=N/NC(=O)c3cccnc3)o2)c([N+](=O)[O-])c1,-11.4% (inactive)
19,COc1cc(NC(=O)CCCOc2ccc(Cl)cc2Cl)c(C(=O)O)cc1OC,-18.7% (inactive)
